# Results published in the supplement of paper PMC8728848.
# The entries come from a sample that favours the strongest signals as a whole.
# What was measured:
# Assay in all cases: glycan array binding signal (z-score within array); higher = stronger binding
# Settings in all cases: glycan notation: IUPAC condensed, linker removed
# Glc(b1-6)Glc = target: Glc(b1-6)Glc
# Summary of the method: (§1)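 From the Consortium for Functional Glycomics database, 3228 arrays were curated, keeping only those whose protein sequence was available. Binding is given as a within-array Z-score averaged across arrays sharing a protein sequence and across linkers. Negative Z-scores can be read as non-binding.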
# GlcA(b1-3)Gal = target: GlcA(b1-3)Gal
# Summary of the method: as §1
# GlcA(b1-3)GlcNAc = target: GlcA(b1-3)GlcNAc
# Summary of the method: as §1
# [1] = target: GlcA3S(b1-3)Gal(b1-4)GlcNAc(b1-3)Gal(b1-4)Glc
# Summary of the method: as §1
# [2] = target: GlcNAc(b1-2)Man(a1-3)[GlcNAc(b1-4)][GlcNAc(b1-2)Man(a1-6)]Man(b1-4)GlcNAc(b1-4)[Fuc(a1-6)]GlcNAc
# Summary of the method: as §1
# [3] = target: GlcNAc(b1-2)[GlcNAc(b1-4)]Man(a1-3)[GlcNAc(b1-2)Man(a1-6)]Man(b1-4)GlcNAc(b1-4)GlcNAc
# Summary of the method: as §1
# [4] = target: GlcNAc(b1-2)[GlcNAc(b1-6)]Man(a1-6)[GlcNAc(b1-2)Man(a1-3)]Man(b1-4)GlcNAc(b1-4)GlcNAc
# Summary of the method: as §1
# GlcNAc(b1-3)GalNAc = target: GlcNAc(b1-3)GalNAc
# Summary of the method: as §1
# Kdn(a2-3)Gal(b1-3)GalNAc = target: Kdn(a2-3)Gal(b1-3)GalNAc
# Summary of the method: as §1
# Man(a1-3)[Man(a1-6)]Man = target: Man(a1-3)[Man(a1-6)]Man
# Summary of the method: as §1
# [5] = target: Man(a1-3)[Man(a1-6)]Man(b1-4)GlcNAc(b1-4)[Fuc(a1-6)]GlcNAc
# Summary of the method: as §1
# [6] = target: Neu5Ac(a2-3)Gal(b1-3)GlcNAc(b1-2)Man
# Summary of the method: as §1
# [7] = target: Neu5Ac(a2-3)Gal(b1-4)GlcNAc(b1-2)Man(a1-3)[Neu5Ac(a2-6)Gal(b1-4)GlcNAc(b1-2)Man(a1-6)]Man(b1-4)GlcNAc(b1-4)GlcNAc
# Summary of the method: as §1
# [8] = target: Neu5Ac(a2-3)Gal(b1-4)[Fuc(a1-3)]GlcNAc6S
# Summary of the method: as §1
# [9] = target: Neu5Ac(a2-6)Gal(b1-4)GlcNAc(b1-2)Man(a1-3)[Gal(b1-4)GlcNAc(b1-2)Man(a1-6)]Man(b1-4)GlcNAc(b1-4)GlcNAc
# Summary of the method: as §1
# [10] = target: Neu5Ac(a2-6)Gal(b1-4)GlcNAc(b1-3)Gal(b1-4)GlcNAc(b1-3)Gal(b1-4)GlcNAc(b1-2)Man(a1-3)[Neu5Ac(a2-6)Gal(b1-4)GlcNAc(b1-3)Gal(b1-4)GlcNAc(b1-3)Gal(b1-4)GlcNAc(b1-2)Man(a1-6)]GalNAc
# Summary of the method: as §1
# Neu5Ac(a2-6)GalNAc = target: Neu5Ac(a2-6)GalNAc
# Summary of the method: as §1
# Neu5Ac(b2-6)GalNAc = target: Neu5Ac(b2-6)GalNAc
# Summary of the method: as §1
# [11] = target: Neu5Gc(a2-8)Neu5Ac(a2-3)Gal(b1-4)GlcNAc
# Summary of the method: as §1
binder,measurement,setting,value
Epa1to9 (Candida glabrata) (protein) MGSSHHHHHHSSGLVPRGSHMTSSNDISLASKDPTTFPLGCSPDITTPKKGLSMELYSYDFRKKGSYPCWDAAYLDPNYPRTGYKSHRLLAKVDGVTGNINFYYHATKGCTPQLGHLPASYNYPKPLTMTNFTMLLYGYFRPKVTGFHTFTISADDLLFVNFGAGNAFDCCRRDSSADHFGNYQAYAIWGSKTAKDELTVHLDAGVYYPIRLFYNNRDYHGALSFTFKTESNENTVSDFSEYFFSLDDTEEGCPGLISYD,glycan array binding signal (z-score),Glc(b1-6)Glc,-0.333
same,glycan array binding signal (z-score),GlcA(b1-3)Gal,-0.315
same,glycan array binding signal (z-score),GlcA(b1-3)GlcNAc,-0.346
same,glycan array binding signal (z-score),[1],-0.35
same,glycan array binding signal (z-score),[2],-0.354
same,glycan array binding signal (z-score),[3],-0.295
same,glycan array binding signal (z-score),[4],-0.344
same,glycan array binding signal (z-score),GlcNAc(b1-3)GalNAc,-0.352
same,glycan array binding signal (z-score),Kdn(a2-3)Gal(b1-3)GalNAc,-0.38
same,glycan array binding signal (z-score),Man(a1-3)[Man(a1-6)]Man,-0.287
same,glycan array binding signal (z-score),[5],-0.339
same,glycan array binding signal (z-score),[6],-0.33
same,glycan array binding signal (z-score),[7],-0.322
same,glycan array binding signal (z-score),[8],-0.36
same,glycan array binding signal (z-score),[9],-0.246
same,glycan array binding signal (z-score),[10],-0.309
same,glycan array binding signal (z-score),Neu5Ac(a2-6)GalNAc,-0.343
same,glycan array binding signal (z-score),Neu5Ac(b2-6)GalNAc,-0.346
same,glycan array binding signal (z-score),[11],-0.338
